Source: PubChem BioAssay AID1852 (Sanford-Burnham Center for Chemical Genomics, 2009)
Hit rate of the full screen: of about 2,500 compounds, about 1,100 (44%) were called active. The set was probably picked from earlier hits. This is one part of the list. A number with no mark means an inactive call.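 Rule for the calls: active = inhibition above 50% at 4 µM in the single-point screen; inactive = inhibition of 50% or less.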

Experiment: TNF-a-driven NF-kB reporter inhibitors, primary screen, selectivity assay for NOD1/NOD2 signaling inhibitor project, cell-based, HEK293T NF-kB-Luc, luminescence (AID 1852)
Details: TNF-a induced, 14 h, at 4 µM, active compounds read high

SMILES | inhibition
O=C(Nc1sc2c(c1C(=O)NCCCO)CCCC2)c1ccccc1 | 35.2%
COc1ccc(Cc2nc(-c3ccc(-n4cccc4)cc3)no2)cc1OC | 48.8%
COc1ccc(CCNc2ncnc3cc(OC)c(OC)cc23)cc1OC | 54.8% (active)
Cc1csc2ncnc(N3CCN(C(=S)Nc4ccc(C(F)(F)F)cc4)CC3)c12 | 66.1% (active)
Cc1onc(-c2ccccc2Cl)c1C(=O)Nc1nnc(-c2ccc(Br)cc2)s1 | -22.4%
CNc1nc(-c2ccc3c(c2)CCN3S(=O)(=O)c2ccccc2)c(C)s1 | 79.2% (active)
C=CCn1c(O)c(N=NC(=S)Nc2ccc(OC)cc2)c2ccccc21 | 96.3% (active)
O=C(Nc1ccc(Cl)c(Cl)c1)Nc1ccc(Br)cc1F | 106% (active)
CCOC(=O)N1CCN(C(=O)c2ccc3c(c2)N(C)C(=O)/C(=C\c2ccc(OCC)c(OC)c2)S3)CC1 | 21.6%
Cc1ccccc1-n1nnnc1Sc1nnnn1-c1ccccc1 | 75.4% (active)
CC(/C=C/c1ccccc1)=N/NC(=O)c1cccc(Br)c1 | 13.3%
NC(=O)c1c(NC(=O)CCCC(=O)O)sc2c1CCCCCC2 | 16.7%
O=C(c1ccc(S(=O)(=O)c2ccc(F)cc2)c([N+](=O)[O-])c1)N1CCCCCC1 | 27.8%
Brc1ccc2ncnc(Nc3ccc(N4CCOCC4)cc3)c2c1 | 83.9% (active)
COc1ccc(S(=O)(=O)n2ccc(C(C)Oc3ccc(-c4ccccc4)c(F)c3)n2)cc1 (stereo unspecified) | 20.1%
COc1cccc(/C=C/c2ccc3cccc(O)c3n2)c1OC | -20%
CCOc1ccc(NC(=O)C2CCCN(S(=O)(=O)c3c(C)noc3C)C2)cc1 (stereo unspecified) | 49.2%
CCN1C(=O)/C(=C/c2nc3ccccc3c(=O)n2-c2ccccc2)c2ccccc21 | 40.6%
CC(=O)c1ccc(N2CCN(c3ccnc4cc(Cl)ccc34)CC2)cc1 | 45.2%
COc1ccc(/C=C2/SC(=S)N(CCC(=O)O)C2=O)cc1 | 36%
CC(Sc1nnc2c(n1)[nH]c1ccccc12)C(=O)N(C)C1CCCCC1 (stereo unspecified) | 32.3%
CC1C/C(=C\c2cccnc2)C(=O)/C(=C/c2cccnc2)C1 (stereo unspecified) | 109% (active)

SMILES | inhibition
Cc1ccc(S(=O)(=O)Nc2cc(C)c(O)cc2C)cc1 | 29.5%
Cc1ccc2c(C)ccc(O)c2n1 | -70.6%
COc1ccc(S(=O)(=O)/N=C2\C=C(Nc3ccc(O)cc3)C(=O)c3ccccc32)cc1 | 101% (active)
Cc1c(C(=O)OCC(=O)c2c(N)n(CC(C)C)c(=O)n(C)c2=O)oc2ccccc12 | 26.4%
O=C(CSc1nc2ccccc2c(=O)[nH]1)Nc1ccccc1C(F)(F)F | 21.5%
c1csc(C2=Nn3c(nnc3-c3ccncc3)SC2)c1 | 90.9% (active)
C/C(=N\NC(=O)C1COc2ccccc2O1)c1ccccn1 (stereo unspecified) | 83.2% (active)
Cc1cccc(C(=O)Nc2scc(CC(C)C)c2C(=O)O)c1 | -33.5%
COc1cccc(C(NC(C)=O)c2ccc3cccnc3c2O)c1 (stereo unspecified) | 57.3% (active)
O=C(/C=C\c1ccco1)Nc1nc(-c2ccc3ccccc3c2)cs1 | 36.9%
Cc1ccc(N=Cc2cc(Cc3ccccc3Cl)cc([N+](=O)[O-])c2O)c(O)c1 | 70.8% (active)
CCc1c(C)sc2nc(C(C)C)nc(SCC(=O)N3CCc4ccccc4C3)c12 | 53.6% (active)
O=C(CCCN1C(=O)/C(=C/c2cccs2)SC1=S)Nc1cccc(O)c1 | -2.9%
CN1CCN(Cc2nc(Cc3cccc(F)c3)no2)CC1c1ccccc1 (stereo unspecified) | 3.2%
COc1ccc(C)cc1S(=O)(=O)N1CCN(C(=O)c2ncoc2-c2ccc(F)cc2)CC1 | 14.4%
CCOc1ccc(NC(=O)Nc2nc(SCC)ns2)cc1 | 12.2%
COc1cc(NC(=O)COc2cc(O)c3c(c2)OC(C)(C)CC3=O)cc(OC)c1OC | 64.6% (active)
Cc1cc(C)c(S(=O)(=O)/N=C2\C=C(Nc3ccc(C(=O)O)cc3)C(=O)c3ccccc32)c(C)c1 | 107% (active)
COc1ccc(NS(=O)(=O)c2ccc3c(c2)NC(=O)C(C)S3)cc1 (stereo unspecified) | 9.8%
COc1ccc(OC)c(Nc2nc(N)nc(CCl)n2)c1 | 54.9% (active)
Oc1cccc2ccc(/C=C/c3ccccc3Br)nc12 | 51.4% (active)
O=S(=O)(Nc1nc2ccccc2[nH]1)c1ccc(Cl)cc1 | -4.8%

SMILES | inhibition
CN(C)S(=O)(=O)c1cc(NC(=O)CSc2nn(-c3ccc(Cl)cc3)c(=S)s2)ccc1Cl | -20.5%
CCCCCCCCCn1c2c(c(=N)c3c1CCC3)CCC2 | 74.8% (active)
C/C(=N\NC(=O)c1nnn(-c2nonc2N)c1CN1CCCCC1)c1ccccc1O | 64.6% (active)
COc1ccc(-c2cc(=O)oc3cc(OC(=O)C4CCCCC4)c(Cl)cc23)cc1 | 95.3% (active)
CC1C/C(=C/c2ccccn2)C(=O)/C(=C/c2ccccn2)C1 (stereo unspecified) | 96.2% (active)
COc1cccc(C(=O)Oc2c(Br)cc(Br)cc2/C=N/NC(=O)c2cc(C)[nH]n2)c1 | 71.1% (active)
CCCCn1c(SCC(=O)Nc2nnc(C(C)C)s2)nc2c1c(=O)n(C)c(=O)n2C | 54.3% (active)
Cc1cc(C(=O)CCl)c(C)n1CCc1ccc(Cl)cc1 | 21.1%
O=[N+]([O-])c1ccc(NC(=S)NCCc2ccc(F)cc2)cc1 | 18.3%
COc1ccccc1OCc1nnc(SCC(N)=O)n1-c1ccccc1 | 0.9%
O=C(Oc1c(-c2ccccc2)c(=O)n2c3c(cccc13)CC2)c1ccc(F)cc1 | 49.3%
CC[n+]1ccc(/C=C/c2ccc(N(C)C)cc2)c2ccccc21 | 62.5% (active)
COc1ccc2cc3c(N)nn(C(=O)c4cccc([N+](=O)[O-])c4)c3nc2c1 | 65.4% (active)
CC1CCCC(NC(=O)NC(=O)CCl)C1C (stereo unspecified) | 69.1% (active)
Cc1sc2nc(C3CC3)nc(SCC(=O)N3CCc4ccccc4C3)c2c1C | -10.4%
COc1ccc(-c2csc(NC(=O)c3ccccc3NS(=O)(=O)c3ccc(F)c(F)c3)n2)cc1 | 82.3% (active)
Cc1sc(NC(=O)CSc2ncn(-c3ccccc3)n2)nc1-c1ccccc1 | 33.1%
Cc1c(C(=O)N2CCN(c3ccc(F)cc3)CC2)sc2ncnc(N3CCN(c4ccccn4)CC3)c12 | 15.6%
O=C(O)CCSc1ncnc2sc(-c3ccccc3)cc12 | 43.8%
CS(=O)(=O)N1CCC(C(=O)Nc2cccc(Cl)c2)CC1 | 4.2%
CC(=O)c1c(O)c(C)c(O)c2c1OC1=CC(=O)C(C(C)=O)C(=O)[C@@]12C (stereo partly specified) | 80.3% (active)
COc1c(C)cc(C(=O)C2CCCN(C(=O)CCc3scnc3C)C2)cc1C (stereo unspecified) | 27.3%

SMILES | inhibition
COc1ccc2cc(C(N)=O)c(=Nc3ccc(C)cc3)oc2c1 | 62.3% (active)
O=C(Nc1ccc([N+](=O)[O-])cc1)Nc1nc(-c2ccc(Cl)s2)cs1 | 42.8%
O=[N+]([O-])c1ccccc1S(=O)(=O)Nc1cccc2cccnc12 | 35%
O=C(Nc1ccc(Oc2cccc(C(F)(F)F)c2)nc1)c1cccs1 | 49.2%
Cc1cc(NC(=S)NC(=O)/C=C/c2ccc(S(=O)(=O)N3CCOCC3)cc2)ccc1Br | -18.3%
COc1ccc(-c2nc(NC(C)=O)sc2-c2ccccc2)cc1 | 58.1% (active)
CC(C)CCNC(=O)c1cc(-c2ccncc2)nc2ccc(S(=O)(=O)N3CCOCC3)cc12 | 28.7%
CCCS(=O)(=O)c1nnnn1-c1cccc(OC)c1 | 76.1% (active)
O=S(=O)(c1ccc(Cl)cc1)c1snnc1-c1ccccc1 | 44.1%
CC(=O)Nc1ccccc1OCC(=O)c1cc(C)n(Cc2cccs2)c1C | 28.3%
O=c1[nH]c(=O)n(Cc2ccco2)c2c1C(C(F)(F)F)(C(F)(F)F)N=C(c1ccc(F)cc1)N2 | 90.9% (active)
COc1ccc(C2C(O)C(c3c[nH]c4ccccc34)=NN2C(=O)CCl)cc1 (stereo unspecified) | 96.7% (active)
COc1cc(OC)nc(-n2ncc(Br)c(Br)c2=O)n1 | 105% (active)
CSC(=S)N/N=C(\C)c1ccc(Br)cc1 | 11.8%
C/C(=N\NC(=O)c1nnn(-c2nonc2N)c1CN1CCc2ccccc21)c1ccccc1O | 78.8% (active)
CCCS(=O)(=O)c1cnc(C2COc3ccccc3O2)nc1N (stereo unspecified) | 48.4%
Cc1cc(SCC(=O)OC/C(O)=C(\C#N)c2nc3ccccc3[nH]2)c(C)cc1Br | 59.5% (active)
CCC(C(=O)Nc1cccnc1)c1ccccc1 (stereo unspecified) | 3.6%
O=C(/C=C/c1ccc([N+](=O)[O-])cc1)Nc1cccc(C(=O)Nc2ccccc2C(=O)O)c1 | 65.5% (active)
CCN(CC)c1ccc(/C=C/c2cccc[n+]2C)c(OC)c1 | 66.8% (active)
